Bioassay records: PubChem BioAssay, The Scripps Research Institute Molecular Screening Center
PAFAH1B2 FP inh = PAFAH1B2 enzyme inhibitors, primary screen, biochemical, fluorescence polarization, human; Platelet-activating factor acetylhydrolase IB subunit alpha2 (Homo sapiens), P68402; recombinant PAFAH1B2, FP-rhodamine activity probe; inhibition, % at 3.39 µM; 340,000 compounds, 1.2% hits;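 active means inhibition above the mean of all tested compounds plus 3 SD, cut at about 24% in these data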;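 further: 0% = enzyme with DMSO and 100% = wells lacking PAFAH1B2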
Target sequence (P68402 whole entry, looked up): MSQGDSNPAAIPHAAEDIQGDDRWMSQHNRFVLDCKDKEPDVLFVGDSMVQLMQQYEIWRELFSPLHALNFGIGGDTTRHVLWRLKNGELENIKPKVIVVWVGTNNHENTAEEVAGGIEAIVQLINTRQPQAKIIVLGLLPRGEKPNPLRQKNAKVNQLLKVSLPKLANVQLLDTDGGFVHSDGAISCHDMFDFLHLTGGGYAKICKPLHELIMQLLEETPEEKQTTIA
PAFAH1B3 inh = PAFAH1B3 enzyme inhibitors, primary screen, biochemical, fluorescence polarization, human; inhibition, % at 3.39 µM; Platelet-activating factor acetylhydrolase IB subunit alpha1 (Homo sapiens), Q15102; 340,000 compounds, 0.28% hits; recombinant PAFAH1B3, FP-rhodamine probe;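 active means inhibition above the screen-wide average of all tested compounds plus 3 SD, cut at about 25% in these data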;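 further: 0% = enzyme with DMSO only and 100% = wells lacking PAFAH1B3 protein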
Target sequence (Q15102 whole entry, looked up): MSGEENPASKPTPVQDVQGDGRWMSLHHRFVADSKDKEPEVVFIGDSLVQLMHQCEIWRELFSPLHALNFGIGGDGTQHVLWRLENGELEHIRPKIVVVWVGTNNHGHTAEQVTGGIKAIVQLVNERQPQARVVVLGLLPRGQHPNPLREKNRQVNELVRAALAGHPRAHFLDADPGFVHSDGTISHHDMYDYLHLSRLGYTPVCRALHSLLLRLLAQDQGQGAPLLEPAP
PKA-R2B activ = activators of PKA-R2B holoenzyme, primary screen, biochemical, fluorescence polarization, Cy5-IP20, human | cAMP-dependent protein kinase catalytic subunit beta (Homo sapiens) + cAMP-dependent … | PKA-R2B holoenzyme dissociation; R2B truncated from residue 108, S112A mutant; 0% DMSO only, 100% 113 µM cGMP | activation, % at 11.4 µM | 340,000 compounds, 0.079% hits | AID 504700, 2011;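 active means activation above a cutoff set at the mean over all compounds plus 3 SD, cut at about 18% in these data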;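 further: higher means more holoenzyme dissociation and a rise in polarization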
PKA-R1A act = activators of PKA-R1A holoenzyme, primary screen, biochemical, fluorescence polarization, Cy5-IP20, bovine R1A, mouse PKAc; cAMP-dependent protein kinase type I-alpha regulatory subunit (Bos taurus) + …; activation, % at 11.4 µM; AID 504707, 2011; PKA-R1A dissociation; scaled: DMSO 0%, 113 µM cGMP 100%; 340,000 compounds, 0.083% hits;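 active means percent activation above the mean of all tested compounds plus 3 SD, cut at about 19% in these data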;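 further: higher means more PKAc released from R1A so a rise in polarization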
pPAFAH FP inh = pPAFAH enzyme inhibitors, primary screen, biochemical, fluorescence polarization, human. Platelet-activating factor acetylhydrolase (Homo sapiens), Q13093. recombinant pPAFAH, FP-rhodamine probe fluorescence polarization. inhibition, % at 3.39 µM. 330,000 compounds, 1.5% hits. AID 463082, 2010;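 active means inhibition above the mean inhibition across the screen plus 3 SD, cut at about 25% in these data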;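 further: inhibitors block binding of the rhodamine activity-based probe so polarization drops; 0% = enzyme with DMSO and 100% = wells lacking pPAFAH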
PAFAH2 inh = PAFAH2 enzyme inhibitors, primary screen, biochemical, fluorescence polarization, human; inhibition, % at 3.39 µM; 340,000 compounds, 0.99% hits; AID 492956, 2010; recombinant PAFAH2, FP-rhodamine activity probe;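 active means inhibition above the mean over all tested compounds plus 3 SD, cut at about 30% in these data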;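 further: inhibitors block probe labeling of enzyme so polarization drops; 0% = enzyme with DMSO and 100% = wells lacking PAFAH2 protein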
PAFAH2 confirm = PAFAH2 enzyme inhibitors, confirmation, biochemical, fluorescence polarization, human. shares compounds with PAFAH2 inh. recombinant PAFAH2, FP-rhodamine activity probe. inhibition, % at 3.39 µM. 2,300 compounds, 65% hits. AID 493030, 2011;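 active means mean inhibition over three repeats above a set limit taken from the earlier primary screen, cut at about 30% in these data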;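 further: inhibitor blocks binding of rhodamine activity probe so polarization falls; 0% = enzyme with DMSO and 100% = wells lacking PAFAH2 protein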
Starred values were filed as active, the others as inactive. This is a sample that favours compounds with a hit; in the whole collection about 2.6% have one here.

For O=C(C[C@H]1C[C@@H]2c3cc(NS(=O)(=O)c4ccccc4)ccc3O[C@@H]2[C@H](CO)O1)N1CCOCC1 the results were PKA-R2B activ 5 and PKA-R1A act 3.
COc1ccc(-n2nnnc2SC(C)C(N)=O)cc1 (configuration not stated) was read as PAFAH1B2 FP inh -3, PAFAH1B3 inh 0, PKA-R2B activ -3, PKA-R1A act -4, pPAFAH FP inh -7 and PAFAH2 inh -3.
`CC(=O)Oc1cccc(-c2nc3ccccc3c(=O)o2)c1` gave PAFAH1B2 FP inh -2, PAFAH1B3 inh 16, PKA-R2B activ 2, PKA-R1A act 5, pPAFAH FP inh 3, PAFAH2 inh 40* and PAFAH2 confirm 27.
`N[C@@H](Cc1ccc(O)c(O)c1)C(=O)O` gave PAFAH1B2 FP inh 1, PAFAH1B3 inh 10, PKA-R2B activ 7, PKA-R1A act -3 and PAFAH2 inh -1.
`COc1ccc(/C=C/c2nc3ccccc3c(=O)o2)cc1` gave PAFAH1B2 FP inh 11, PAFAH1B3 inh 3, PKA-R2B activ 2, PKA-R1A act -3, pPAFAH FP inh -6, PAFAH2 inh 62* and PAFAH2 confirm 57*.
For O=C(Nc1ccc(-c2csc(Nc3ccccc3)n2)cc1)c1cc([N+](=O)[O-])cc(C(F)(F)F)c1 the results were PAFAH1B2 FP inh 23, PAFAH1B3 inh 22, PKA-R2B activ 8, PKA-R1A act -9, pPAFAH FP inh 2, PAFAH2 inh 50* and PAFAH2 confirm -8.
Cc1ccc(S(=O)(=O)NCc2cn3ccccc3n2)c(C)c1 was read as PAFAH1B2 FP inh 3, PAFAH1B3 inh 7, PKA-R2B activ -4, PKA-R1A act -11, pPAFAH FP inh 5 and PAFAH2 inh 1.
For CC1(NC(=O)NCCCCCCNC(=O)NC2(C)CCS(=O)(=O)C2)CCS(=O)(=O)C1 (configuration not stated) the results were PAFAH1B2 FP inh -2, PAFAH1B3 inh 6, PKA-R2B activ -4, PKA-R1A act -2, pPAFAH FP inh 2, PAFAH2 inh 44* and PAFAH2 confirm 37*.
For O=C(COC(=O)c1ccc2c(c1)OCO2)Nc1ccccc1 the results were PAFAH1B2 FP inh 1, PAFAH1B3 inh 4, PKA-R2B activ 7, PKA-R1A act 2, pPAFAH FP inh 15, PAFAH2 inh 84* and PAFAH2 confirm 81*.
Screening O=C(COC(=O)C1CC1)Nc1ncc(Cl)cc1Cl returned PAFAH1B2 FP inh 5, PAFAH1B3 inh 12, PKA-R2B activ -15, PKA-R1A act 2, pPAFAH FP inh 16, PAFAH2 inh 30* and PAFAH2 confirm 18.
CCOC(=O)Cc1csc(SCC(=O)Nc2nccs2)n1 was read as PAFAH1B2 FP inh 7, PAFAH1B3 inh 5, PKA-R2B activ -11, PKA-R1A act -8, pPAFAH FP inh 2 and PAFAH2 inh 0.
CCOc1ccc(C(=O)NCC(=O)NNC(=O)CN(C)S(=O)(=O)c2ccc(Cl)cc2)cc1OCC was read as PAFAH1B2 FP inh -1, PAFAH1B3 inh 1, PKA-R2B activ -2, PKA-R1A act 6 and PAFAH2 inh -6.
CN1CCN(c2ccc(S(=O)(=O)N3CCOCC3)cc2NC(=O)CSCc2ccccc2)CC1 was read as PAFAH1B2 FP inh 10, PAFAH1B3 inh 0, PKA-R2B activ -15, PKA-R1A act 6, pPAFAH FP inh 1 and PAFAH2 inh -1.
COc1cccc(C(=O)OCC(=O)NCCC2=CCCCC2)c1 was read as PAFAH1B2 FP inh 3, PAFAH1B3 inh 2, PKA-R2B activ -3, PKA-R1A act -3, pPAFAH FP inh 22, PAFAH2 inh 38* and PAFAH2 confirm 23.
